Measured values as given in the supplement of paper PMC9262897, “Low-cost anti-mycobacterial drug discovery using engineered E. coli” (Nature Communications, 2022).
Where a name gives a salt, the structure may show the parent alone. ± gives the standard deviation of the averaged measurements.

Tested on: E. coli TESEC Alr+ wild-type control
Assay: growth (OD600 after 10 h); higher = more growth (less inhibition)
Settings: compound 0.1 mM; raw OD600 reference: median of DMSO wells 0.241, cell-free background 0.041
Description: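 TESEC Mtb Alr E. coli, or the Alr+ wild-type control, in 384-well plates with Prestwick library compounds at 0.1 mM and 1% DMSO, across arabinose induction levels of 1E3 to 1E7 nM. Growth is read as OD600 after 10 h at 37 °C in triplicate biological replicates.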

Compared with `CN1CCc2c(c3ccccc3n2Cc2ccccc2)C1` [Mebhydroline 1,5-naphtalenedisulfonate], `COc1cccc(N(C)C(=S)Oc2ccc3c(c2)CCCC3)n1` [Liranaftate] is higher in growth: 0.175 ± 0.0028 for the first, 0.213 ± 0.0062 for the second.

First: C[C@@H](O[C@H]1OCCN(Cc2n[nH]c(=O)[nH]2)[C@H]1c1ccc(F)cc1)c1cc(C(F)(F)F)cc(C(F)(F)F)c1 [Aprepitant]
Second: CCCc1nn(C)c2c(=O)[nH]c(-c3cc(S(=O)(=O)N4CCN(C)CC4)ccc3OCC)nc12 [Sildenafil]
The growth of the first is lower: 0.136 ± 0.0085 for the first, 0.201 ± 0.016 for the second.

First: Oc1c(Cl)cc(Cl)c(Cl)c1Cc1c(O)c(Cl)cc(Cl)c1Cl [Hexachlorophene]
Second: C[C@@H]1CCC[C@H](C)N1NC(=O)c1ccc(Cl)c(S(N)(=O)=O)c1 [Clopamide]
The growth of the first is lower: 0.0444 ± 0.00067 for the first, 0.235 ± 0.0084 for the second.

`CC1(C)S[C@@H]2[C@H](NC(=O)[C@H](N)c3ccccc3)C(=O)N2[C@H]1C(=O)O` [Ampicillin trihydrate] and `CCC(=O)O[C@]1(C(=O)SCF)[C@H](C)C[C@H]2[C@@H]3C[C@H](F)C4=CC(=O)C=C[C@]4(C)[C@@]3(F)[C@@H](O)C[C@@]21C` [Fluticasone propionate] are within error of each other in growth: 0.235 ± 0.0072 for the first, 0.233 ± 0.0036 for the second.

`CCCC(=O)Nc1ccc(OCC(O)CNC(C)C)c(C(C)=O)c1` (configuration not stated) [Acebutolol hydrochloride] and `COC(=O)CCc1ccc(OCC(O)CNC(C)C)cc1` (configuration not stated) [Esmolol hydrochloride] are within error of each other in growth: 0.239 ± 0.008 for the first, 0.234 ± 0.014 for the second.

Compared with `CC(C)(C)NC[C@H](O)COc1cccc2c1CCCC2=O` [(-) -Levobunolol hydrochloride], `O=c1[nH]cnc2c1ncn2[C@H]1CC[C@@H](CO)O1` [Didanosine] is lower in growth: 0.227 ± 0.022 for the first, 0.18 ± 0.011 for the second.
